# GIRK2 act: opens human GIRK2 potassium channels | P48051 | HEK293-GIRK2 thallium flux, Thallos fluorescence, MPD | calls only for hits at 25 µM | AID 1259325 | 63,000 tested, 0.05% active; call rule not given here
# Target sequence (P48051 whole entry, looked up): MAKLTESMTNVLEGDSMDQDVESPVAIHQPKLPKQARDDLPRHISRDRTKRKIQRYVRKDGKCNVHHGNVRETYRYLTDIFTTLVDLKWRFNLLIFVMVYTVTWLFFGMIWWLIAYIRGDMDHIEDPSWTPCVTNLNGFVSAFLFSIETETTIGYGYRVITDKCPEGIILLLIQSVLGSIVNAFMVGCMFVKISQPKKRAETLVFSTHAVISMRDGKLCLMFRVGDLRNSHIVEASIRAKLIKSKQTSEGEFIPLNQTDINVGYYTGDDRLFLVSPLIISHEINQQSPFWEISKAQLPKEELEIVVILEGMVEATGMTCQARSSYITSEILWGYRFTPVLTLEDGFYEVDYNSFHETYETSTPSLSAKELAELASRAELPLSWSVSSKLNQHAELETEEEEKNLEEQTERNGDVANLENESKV
# * marks the source's active call; other numbers are inactive results; i = inactive; + = active, no number. Many of the other results were omitted from the sample, so hits are more common in it than they were.
SMILES,GIRK2 act
COc1ccc(Br)cc1-c1nc(Cn2nnc(C(=O)Nc3ccccc3C)c2C)c(C)o1,i
COC(=O)N1CCc2ccc(Br)cc2C1C(=O)Nc1ccc(SC)cc1 (centres undefined),i
CN1CCC(CNS(=O)(=O)c2ccc(OC(F)(F)F)cc2)CC1,i
CCn1c(SCC(=O)Nc2ccc3c(c2)OCCO3)nc2sc3c(c2c1=O)CCC3,i
Cc1cccc(CC(=O)N2CC(c3nc(C4CC4)no3)C2)c1,i
Cc1ccc(S(=O)(=O)c2c(C)cc(C)n(CC(=O)NCc3ccccc3)c2=O)cc1,i
COc1ccc(CNC(=O)CSc2nccn2-c2cccc(C(=O)NCc3ccccc3)c2)cc1,i
CCOc1cc(NC(=O)c2cncc(Br)c2)ncn1,i
N#Cc1ccc(Cl)cc1NC(=O)c1cnn2c1OCCC2,i
CCOC(=O)c1c(S(=O)(=O)N2CCN(c3ccc(Cl)cc3)CC2)n[nH]c1C,i
COc1ccccc1-n1c(-c2ccccc2)cn2c3c(=O)n(CC(C)=O)c(=O)n(C)c3nc12,i
COc1cc(OC)c(NC(=O)c2nnn(-c3ccccc3C)c2-c2ccncc2)cc1Cl,+
CC(C)Oc1ccc(C(=O)N2CCN(CC(O)C3CC3)CC2)cc1 (centres undefined),i
COC(=O)c1c(S(=O)(=O)N2CCN(c3cccc(Cl)c3)CC2)n[nH]c1C,+
COCCCNC(=O)CSc1nc(-c2cccc(F)c2)[nH]c1-c1ccccc1,+
O=C(NCC(c1cccs1)N1CCOCC1)C(=O)Nc1ccc2c(c1)OCCO2 (centres undefined),i
Cc1ccc(S(=O)(=O)c2nc(-c3ccccc3)oc2SCC(=O)N2CCCC2)cc1,i
COC(=O)c1ccc(C(=O)NCC(C)(O)c2ccco2)cc1 (centres undefined),i
O=C(Cc1ccc(Cl)cc1)NCC1(CO)CC1,i
CCc1ccc(NC(=O)Cn2cccc(-c3nc(-c4ccccc4)no3)c2=O)cc1,i
N#Cc1ccc(OC2CCN(S(=O)(=O)c3ccccc3)CC2)nc1,i
COc1ccc(CNC(=O)N2CCC3(CC2)OCCCO3)cc1,i
CCN(CC)CCN(C(=O)c1cccs1)c1nc2c(S(C)(=O)=O)cccc2s1,i
O=C(/C=C/c1ccc2c(c1)OCO2)N1CCN(C2=NN=C(c3ccccc3)CS2)CC1,i
Cc1cc(C)cc(N(Cc2cccc(F)c2)S(=O)(=O)c2cccn3c(C)nnc23)c1,i
SMILES,GIRK2 act
O=C(Cn1nc(-c2cccs2)c2sc(N3CCCC3)nc2c1=O)NCc1ccc2c(c1)OCO2,i
Cn1c(=O)[nH]c(=O)c2c1nc1n2CCCN1c1cccc(O)c1,i
Cc1ccccc1-n1nnc(C(=O)Nc2cccc(C(C)C)c2)c1-c1ccncc1,+
O=C(Nc1ccc(F)cc1)c1nnn(-c2ccccc2Cl)c1-c1ccccn1,i
COc1cccc(CNC(=O)c2nnn(-c3ccccc3Cl)c2-c2ccncc2)c1,i
Cc1cc2nn(CC(=O)Nc3ccc(F)cc3)c(=O)n2c(Nc2ccccc2C)n1,i
CS(=O)(=O)c1ccc2nc(N(Cc3ccco3)C(=O)c3ccc(Br)s3)sc2c1,i
CN1CCN(c2ncc(NC(=O)Nc3ccc(Cl)c(C(F)(F)F)c3)cn2)CC1,+
COc1cccc(N2CCN(S(=O)(=O)c3ccsc3C(=O)NC3CCCCC3)CC2)c1,i
O=C(Nc1ccc2c(c1)OCCO2)c1nnn(-c2ccccc2Cl)c1-c1ccccn1,+
NC(=O)c1ccccc1NC(=O)c1csc(Nc2ccc(OC(F)F)cc2)n1,i
COc1ccc(S(=O)(=O)NCCc2csc(-c3ccccc3)n2)cc1F,i
O=C(CCC(=O)N1CC(c2nc(-c3cnccn3)no2)C1)c1ccccc1,i
CCCS(=O)(=O)N1CCN(c2cccc(Cl)c2)CC1,i
N#CC1=C(SCC(=O)Nc2ccccc2Cl)NC(=O)CC1c1cccc([N+](=O)[O-])c1 (centres undefined),i
COc1ccc(-c2csc3c(=O)n(Cc4cccc(Cl)c4)cnc23)cc1,i
Cc1ccc(-n2nnnc2CN2CCN(C(=O)NC(C)(C)C)CC2)cc1,i
COc1cc(/C=C2\SC(=S)N(c3ccc(O)cc3)C2=O)ccc1O,i
COc1ccc(-c2nc(SCC(=O)NCC3CCCO3)c(-c3ccc(C)cc3)[nH]2)cc1OC (centres undefined),i
Cc1cc2c(=O)n(Cc3ccco3)c(SCC(=O)Nc3cccc(C)c3C)nc2s1,i
Cc1ccc(NC(=O)C(=O)NCC(O)(c2ccccc2)C2CC2)cc1N1CCCC1=O (centres undefined),i
CCCCOc1ccc(C(=O)N(Cc2ccco2)c2nc3ccc(S(C)(=O)=O)cc3s2)cc1,i
Fc1ccc(-c2n[nH]c(=S)s2)cc1,+
O=C(CCCCCn1c(=S)[nH]c2cc3c(cc2c1=O)OCO3)NCc1ccc2c(c1)OCO2,i
CCOC(=O)Cn1c(=O)c2c(nc3n(-c4ccccc4OC)c(-c4ccccc4)cn23)n(C)c1=O,i
SMILES,GIRK2 act
COCCCNC(=O)CSc1nc(-c2ccc(F)cc2)[nH]c1-c1ccc(F)cc1,+
COC(=O)N1CCC(CNC(=O)NCc2ccc(F)cc2)CC1,i
O=C(Cn1nc(-c2ccco2)ccc1=O)NCc1csc(-c2ccccc2)n1,i
Cc1ccc(-c2nnc(NC(=O)c3ccc(S(=O)(=O)N4CCCC4)cc3)o2)cc1C,i
O=C(NCCN1CCN(C(=O)NCc2ccc(Cl)cc2)CC1)c1cccs1,i
O=C(c1ccc(NS(=O)(=O)c2cccc(F)c2)cc1)N1CCC(Cc2ccccc2)CC1,i
CCCN1C(=O)CCc2cc(NC(=O)c3ccc(OC(C)C)cc3)ccc21,i
CCCCn1c(=O)c2sccc2n2c(CCC(=O)N3CCN(c4ccccc4)CC3)nnc12,i
Cc1nccn1-c1ncc(NC(=O)Nc2ccc(F)c(Cl)c2)cn1,i
COCCCn1c(C(=O)Nc2cc(Cl)ccc2OC)cc2c(=O)n3ccccc3nc21,i
Cc1cc(OCC(=O)Nc2cc(-n3cccn3)ncn2)ccc1Cl,i
CCOC(=O)C1=C(C)N=c2s/c(=C/c3cn(C)nc3C)c(=O)n2C1c1ccc(OC)cc1 (centres undefined),i
COc1cc(/C=C2\SC(=S)N(c3cccc(O)c3)C2=O)ccc1O,i
COCCCNC(=O)CSc1nc(-c2ccc(OC)c(OC)c2)[nH]c1-c1ccc(F)cc1,i
Cc1ccc(NC(=O)Nc2cc(N3CCN(C)CC3)ncn2)cc1F,i
COc1ccccc1-n1nnc(C(=O)NCC2COCCO2)c1-c1ccccn1 (centres undefined),i
CS(=O)(=O)c1ccc2nc(N(Cc3ccco3)C(=O)C3CCCCC3)sc2c1,+
Cc1nc(-c2ccc(F)cc2)sc1-c1cc(C(=O)N(C)Cc2ccccc2)n[nH]1,i
Cc1ccc(NC(=O)Nc2cnc(N3CCN(C)CC3)nc2)c(Cl)c1,i
CCOC(=O)Cn1c(=O)c2c(nc3n(-c4ccccc4CC)c(C)cn23)n(C)c1=O,i
CCOCCn1c(=O)c2c(nc3n2CC(C)CN3c2ccc(OC)c(Cl)c2)n(C)c1=O (centres undefined),i
Cc1ccc(C(=O)NC2CC3CCC2(C)C3(C)C)cc1 (centres undefined),i
CCOc1ccc(-c2noc(Cn3nc(-c4ccc(C(C)C)cc4)ccc3=O)n2)cc1OC,i
COC(=O)N1CCc2ccc(F)cc2C1C(=O)Nc1cccc(C)n1 (centres undefined),i
COc1cccc(-n2nnc(C(=O)NCc3ccc(C(C)C)cc3)c2-c2ccncc2)c1,i
